{"source": "PubChem BioAssay AID1347426", "about": "(Functional Genomics Laboratory (NCATS/FGL), 2020)", "note": "Out of some 31,000 sequences screened, about 1,400 (4.5%) were called active.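 How the source made its calls: active means median seed-adjusted z-score above 1 or below -1; inactive means the rest.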 This excerpt belongs to a sample that is enriched for actives.", "data": [{"assay": "Novel Modifiers of Survival Motor Neuron (SMN) Protein: Gene Identification via Genome-wide siRNA Screen", "conditions": "HEK293T SMN2-luciferase reporter, siRNA knockdown, 72 h; actives lie on both sides", "from_the_text": "Spinal muscular atrophy (SMA) is the most common neuromuscular autosomal recessive disorder and one of the leading genetic causes of infant death. SMA results from mutations inducing loss of function or deletion in the survival of motor neuron-1 gene (SMN1), leading to deficiency of the survival motor neuron (SMN) protein. Although a second nearly identical gene, SMN2, is retained in humans, its expression primarily produces an aberrantly spliced isoform that is largely unstable and quickly degraded. We performed a genome-wide RNAi screen using a cell-based reporter assay to identify genes and pathways that modulate SMN protein stability. The screen identified over 200 genes that led to the greatest increase or decrease in luciferase expression.\nUsing HEK293T cells stably expressing a luciferase reporter that combines the promoter and splicing based cassettes in tandem with the major portion of the native SMN2 cDNA with luciferase, we performed a genome-wide RNAi screen to identify modulators of SMN protein levels. Luciferase is expressed when full-length SMN protein is generated with luminescence signal proportional to SMN protein levels. Our luciferase-based reporter assay was used to screen Ambion Silencer Select Human Druggable Genome siRNA library (10418 genes, 3 unique siRNAs per gene) using lipid-based reverse transfection.\nBriefly, 1 pmol of each siRNA was spotted to a well of a 384-well plate (Corning, Corning, NY) and 20 microL of serum-free DMEM containing […] of Lipofectamine RNAiMax (Life Technologies, Carlsbad, CA) was then added to each well. Transfected cells were maintained at 37 degrees C in 5% CO2 for 72 hours, 20 microL of ONE-Glo Reagent (Promega) was added to wells for luciferase quantification. Raw luminescence reads were normalized to Ambion(R) Silencer(R) Negative Control #2 siRNA, then log10 transformed. A robust statistical measure of median absolute deviation (MAD) to standardize siRNA activities from each screen. Common Seed Analysis was used to help prioritize clean hits as opposed to those appearing to arise from seed based off-target effects. Candidate modulators were defined as the genes having a MAD score greater than 1.0 or less than -1.0.", "values": [{"sequence": "CAACCACAAUGUUCGUAAATT against GBF1", "median seed-adjusted z-score": "-0.162 (inactive)"}, {"sequence": "GGGUCACAGAGGUCGAUAUTT against PDILT", "median seed-adjusted z-score": "-0.0994 (inactive)"}, {"sequence": "UGCUGUUCGUGGAUUUCAATT against CDX4", "median seed-adjusted z-score": "0.181 (inactive)"}, {"sequence": "CAAUCCUCAUGCUAAACCATT against SGK1", "median seed-adjusted z-score": "-0.659 (inactive)"}, {"sequence": "GGAUCUAUAGUGAUUGUCATT against TFRC", "median seed-adjusted z-score": "0.019 (inactive)"}, {"sequence": "CCUUCUAUCAUGUAAGCUATT against IL1A", "median seed-adjusted z-score": "1.12 (active)"}, {"sequence": "CAGUCGGAUCCAGAGCUGATT against GCHFR", "median seed-adjusted z-score": "-0.559 (inactive)"}, {"sequence": "UGUCCACGGUUAAAAUUAUTT against CCL16", "median seed-adjusted z-score": "-0.308 (inactive)"}, {"sequence": "GCUUCGGAAUUCAGACAUUTT against NFATC4", "median seed-adjusted z-score": "0 (inactive)"}, {"sequence": "UGUGGAGAAUGACUACAUATT against SPRY4", "median seed-adjusted z-score": "-1.23 (active)"}, {"sequence": "GAAGGUUGAUUAUCGUAAATT against BCMO1", "median seed-adjusted z-score": "0.53 (inactive)"}, {"sequence": "GGUGGUAUCUGUUUCCGUATT against PCAF", "median seed-adjusted z-score": "-0.00665 (inactive)"}, {"sequence": "GGCAUUACGUUUCUAGGUATT against AQP6", "median seed-adjusted z-score": "0.008 (inactive)"}, {"sequence": "GGCUAUGAUCAAAUCCUUATT against SLC17A4", "median seed-adjusted z-score": "0.262 (inactive)"}, {"sequence": "GCUCAGUAUUUAAACAUCATT against COL9A2", "median seed-adjusted z-score": "0.0208 (inactive)"}, {"sequence": "CAACAACAGGUAUGAGAUATT against ACCN2", "median seed-adjusted z-score": "-0.597 (inactive)"}, {"sequence": "CAAAUGGGACUGUCAAUUATT against REPS2", "median seed-adjusted z-score": "0.454 (inactive)"}, {"sequence": "CGUUAUGCCUGGUCUCCUATT against SPPL3", "median seed-adjusted z-score": "0.652 (inactive)"}, {"sequence": "GGAUCAUACUAGAAGACUATT against TREM1", "median seed-adjusted z-score": "0 (inactive)"}, {"sequence": "CCAACAUACUAGUCAAUAATT against EFTUD1", "median seed-adjusted z-score": "-1.39 (active)"}, {"sequence": "UGCUUGGCGACUUCAGUAATT against AKR1C2", "median seed-adjusted z-score": "-0.109 (inactive)"}, {"sequence": "CGCAGAAGAUGUACCAGUUTT against CDH22", "median seed-adjusted z-score": "-0.57 (inactive)"}, {"sequence": "GAGUACAUGUACUACCUGATT against RFX1", "median seed-adjusted z-score": "0.818 (inactive)"}, {"sequence": "GCCUUGAUGCUGAUCAUCATT against MEP1B", "median seed-adjusted z-score": "1.46 (active)"}, {"sequence": "GAGAAGAAGUUCUUAAGGATT against ALKBH8", "median seed-adjusted z-score": "-0.487 (inactive)"}, {"sequence": "GAACUGCUCAGGACUAUAATT against TBRG1", "median seed-adjusted z-score": "-1.47 (active)"}, {"sequence": "GGCUAGCUGAUAUCAGUUUTT against DDX31", "median seed-adjusted z-score": "0.0144 (inactive)"}, {"sequence": "ACAACUUCAUAUCCAGCUUTT against ISLR2", "median seed-adjusted z-score": "0.263 (inactive)"}, {"sequence": "GGCCUACUGUGGAAUUGGATT against TTC3", "median seed-adjusted z-score": "-1.17 (active)"}, {"sequence": "CGGGAACUAUCCAAACAAUTT against DMBT1", "median seed-adjusted z-score": "-0.131 (inactive)"}, {"sequence": "CCAUUGGGCUAUGACCUGATT against ACOT4", "median seed-adjusted z-score": "-0.158 (inactive)"}, {"sequence": "CGGCCUAACUUUCAAGACATT against SDK2", "median seed-adjusted z-score": "0.908 (inactive)"}, {"sequence": "GAAAGACUUGUUUAUAUUATT against ADRB1", "median seed-adjusted z-score": "1.06 (active)"}, {"sequence": "AGAUGUCCAGACCAAGAUATT against CREBL1", "median seed-adjusted z-score": "-0.348 (inactive)"}, {"sequence": "GGUCCAAAGGGAUCAGGAATT against EMR2", "median seed-adjusted z-score": "0.0569 (inactive)"}, {"sequence": "GAACCUAUCUGAUCGGCAATT against RFX3", "median seed-adjusted z-score": "0.17 (inactive)"}, {"sequence": "GAGGAAUUGUUGAUAAAGATT against MAGI2", "median seed-adjusted z-score": "-0.23 (inactive)"}, {"sequence": "CCCAAUCAGUAAGAACCAATT against CEACAM1", "median seed-adjusted z-score": "-0.211 (inactive)"}, {"sequence": "GCAUUUGUAGGGUUACGGATT against GABRG1", "median seed-adjusted z-score": "0.312 (inactive)"}, {"sequence": "GAUUUGGUUUCGUAACUUUTT against A2BP1", "median seed-adjusted z-score": "1.17 (active)"}, {"sequence": "CCAGGCUAUUUGUACCGAUTT against CCR6", "median seed-adjusted z-score": "0.103 (inactive)"}, {"sequence": "GCUUAGGUCUUGCUCUCAATT against YWHAE", "median seed-adjusted z-score": "1.38 (active)"}, {"sequence": "GGCUGUACUUCGUCAUGGATT against PRKCA", "median seed-adjusted z-score": "-0.249 (inactive)"}, {"sequence": "CGUGGACUCCCACUUCCAATT against OGG1", "median seed-adjusted z-score": "-0.128 (inactive)"}, {"sequence": "GGUUGGUGUUCGAUGAGUATT against ANXA6", "median seed-adjusted z-score": "-1.01 (active)"}, {"sequence": "CGUUCGGUCUGACGCAGUATT against LRP5", "median seed-adjusted z-score": "-1 (active)"}, {"sequence": "GGAUGUUCGUCAUAUUGAATT against IRAK3", "median seed-adjusted z-score": "0.155 (inactive)"}, {"sequence": "GCUCCUGUAUGAAUGCAAUTT against FBP2", "median seed-adjusted z-score": "0 (inactive)"}, {"sequence": "GACCUUACGAGGUUUCUAATT against TSNAX", "median seed-adjusted z-score": "0.514 (inactive)"}, {"sequence": "GCAGUUACCCGCAUACCAATT against CALCR", "median seed-adjusted z-score": "-0.404 (inactive)"}, {"sequence": "CUACCACAAUCAUCGAAAATT against FABP3", "median seed-adjusted z-score": "-0.0786 (inactive)"}, {"sequence": "GAGUUUUUAUGGACUCUCATT against GRIK4", "median seed-adjusted z-score": "0.249 (inactive)"}, {"sequence": "GCAUCCUUACAGCACUGCATT against XRCC3", "median seed-adjusted z-score": "0.332 (inactive)"}, {"sequence": "GGACGGAUCUCAAUCGAAATT against CPO", "median seed-adjusted z-score": "0.0875 (inactive)"}, {"sequence": "CCUACGUUUUUAUUAUCUUTT against SLC2A14", "median seed-adjusted z-score": "-1.09 (active)"}, {"sequence": "CCAUAGCAGUAAUGAUACATT against GRIN3A", "median seed-adjusted z-score": "0.241 (inactive)"}, {"sequence": "GACUGGGUCUGGUAAAACATT against DHX15", "median seed-adjusted z-score": "1.36 (active)"}, {"sequence": "CAACAUCUAUGAUUGGAAUTT against RFXANK", "median seed-adjusted z-score": "-0.0665 (inactive)"}, {"sequence": "CAGAUGUUAUGGAUAUAAUTT against L2HGDH", "median seed-adjusted z-score": "-0.346 (inactive)"}, {"sequence": "GAACCACUAUGAUCAUUGATT against DPYSL2", "median seed-adjusted z-score": "-0.569 (inactive)"}, {"sequence": "GCUCCAACCUCGAAGUAGATT against ACVR2B", "median seed-adjusted z-score": "0.824 (inactive)"}, {"sequence": "GCGGCUCCAUUUACCAGAATT against VDAC1", "median seed-adjusted z-score": "0.133 (inactive)"}, {"sequence": "UCACUGAUGUACUACCUAUTT against RPUSD4", "median seed-adjusted z-score": "-0.0264 (inactive)"}, {"sequence": "AAAUGCAAUUCAAGCCUUUTT against GFRA1", "median seed-adjusted z-score": "0.125 (inactive)"}, {"sequence": "GGGUUUAACUUUCAGAGAUTT against VN2R1P", "median seed-adjusted z-score": "-0.25 (inactive)"}, {"sequence": "GAAGAUAUGCAACAGCCUATT against UNC5B", "median seed-adjusted z-score": "-0.0207 (inactive)"}, {"sequence": "CUUGUGUUCUGAGAAUACATT against KRT83", "median seed-adjusted z-score": "1.15 (active)"}, {"sequence": "GCUAAUCAUUGAGUAUGCATT against KLHL10", "median seed-adjusted z-score": "0.0708 (inactive)"}, {"sequence": "GGCGGAGUAUGGAAAGUUATT against UBE2H", "median seed-adjusted z-score": "0 (inactive)"}]}]}
